Each structure is given as a SMILES string. Among all 48,000 compounds or so, about 13,000 (27%) showed an effect of 50% or more. This is one part of the list.

The text below walks through data of ChEMBL document CHEMBL3988442, “University of Dundee, Small-Polar-MMV Screening Library” (2021).

For this test, the system named is Wolbachia pipientis. Description: Anti-Wolbachia Cell-Based Screen. It counts as functional. The arrangement: scale not given: in the data most compounds retested in dose-response had high values. The following applies: 5 µM.
Take `Cn1cnc2c1C(COCc1cccnc1)N(Cc1ccccc1)CC2` (centres undefined): the “Percent Effect” value is given as 2.197%.

For `O=C(O)C(F)(F)F.c1ccc(C[C@H]2CN(Cc3nccs3)CC[C@@H]2OCC2CC2)cc1`, the “Percent Effect” value came out at -18.04%.

For `CN(Cc1ccc2c(c1)OCCO2)C(=O)Cn1cccnc1=O`, the “Percent Effect” value is listed as 7.904%.

With `CC1COCCN1C(=O)COc1ccc(Oc2ccccn2)cc1` (centres undefined), the “Percent Effect” value is 102.9%.

Consider `CC1=C(C(=O)NCc2cccnc2-n2cnc3ccccc32)OCCO1`, for which the “Percent Effect” value is listed as -15.12%.

`CCN(CC)S(=O)(=O)CC(=O)Nc1ccsc1`: the “Percent Effect” value is on record as -11.66%.

For `COCCN(CC1CCCN(C2Cc3ccccc3C2)C1)C(=O)CO` (centres undefined), the “Percent Effect” value is recorded as -6.477%.

`O=C(CCC(=O)c1ccccc1)NC1(C(=O)NCC2CC2)CCCC1`: the “Percent Effect” value is -11.29%.

In the case of `CN1CCN(C(=O)C2SCCc3sccc32)CC1` (centres undefined), the “Percent Effect” value is -4.064%.

Consider `CNC(=O)CN1CCO[C@H]2CN(C(=O)C3CC3)C[C@H]21.O=C(O)C(F)(F)F`, for which the “Percent Effect” value was 8.052%.

In the case of `Cc1c(-c2cnn(C)c2)nc(N)c(C#N)c1-c1ccc(CO)o1`, the “Percent Effect” value amounted to 0.3251%.

Regarding `O=C(c1c2c(N3CCOCC3)ncnc2n2ccccc12)N1CCCC1`, the “Percent Effect” value is -0.1651%.

Turning to `CCC1=N[C@@]2(CC[C@@H]3CN(C(=O)NCC(C)C)C[C@@H]32)C(=O)N1CC(C)C`, the “Percent Effect” value stood at -11.82%.

On to `CN(Cc1ccccn1)C(=O)c1cc(CN2CCC(O)CC2)on1`, for which the “Percent Effect” value came to -20.11%.

`Cc1cnn(CC2CCCN2Cc2nnc(C3CC3)o2)c1` (centres undefined): the “Percent Effect” value is reported as 113.6%.

As for `CCc1ncc2c(n1)CN(C(C)C(=O)N1CCOCC1)CC2` (centres undefined), the “Percent Effect” value turned out to be -13.62%.

Regarding `CC(C)=CCN1CCC(c2nccn2Cc2cscn2)CC1`, the “Percent Effect” value is reported as 3.314%.

Consider `CC(=O)N[C@@H](CC(C)C)C(=O)N1CCC(n2cc(C(C)(C)N)nn2)CC1`, for which the “Percent Effect” value was determined as 10.18%.

Regarding `Cn1cccc1C(=O)NC[C@H]1C[C@@H]2CN(C(=O)c3ccno3)C[C@H]2O1`, the “Percent Effect” value is on record as 1.866%.

As to `O=C(O)C(F)(F)F.O=C([C@H]1CC[C@@H]2[C@@H](CCN2C2CCCC2)O1)N1CCOCC1`, the “Percent Effect” value stood at 125.5%.

Take `CCc1c(C)nc2cc(C3CCN(Cc4ccc(F)cc4)C3)nn2c1O` (centres undefined): the “Percent Effect” value was 99.62%.

`COCCN(CCOC)C(=O)c1ccoc1C`: the “Percent Effect” value is recorded as -2.566%.

As for `Cc1ccc(CC(=O)N2CCCC(c3n[nH]c4nccnc34)C2)cc1` (centres undefined), the “Percent Effect” value is recorded as 102%.

For the compound `CNC(=O)c1cc2c(nc1N(C)C)CCN(c1ncc(F)cn1)CC2.O=C(O)C(F)(F)F`, the “Percent Effect” value came to 86.67%.

Regarding `CC1=N[C@@]2(CC[C@@H]3CN(CC4CC4)C[C@@H]32)C(=O)N1CC(C)C.O=C(O)C(F)(F)F`, the “Percent Effect” value is on record as -11.12%.

Regarding `CC(C)Oc1ccc(C(=O)Nc2nncs2)cn1`, the “Percent Effect” value is listed as -3.461%.

For `CNC(=O)c1cnn2c(C3CCCN3)ccnc12` (centres undefined), the “Percent Effect” value worked out at 113.8%.

For the compound `Cc1cnnn1Cc1nnn2c1CN(Cc1ccccn1)CCC2.O=C(O)C(F)(F)F`, the “Percent Effect” value was -8.238%.

As to `CN1CCN(Cc2ccccc2CNC(=O)c2cc(Cl)ccc2F)CC1`, the “Percent Effect” value was -3.272%.

Take `Cn1ccnc1CN1CCN(CCOc2ccccc2C#N)CC1`: the “Percent Effect” value is -0.4037%.

For `CN(C(=O)CCc1ccncc1)C1CCCN(CCc2ccccc2)C1` (centres undefined), the “Percent Effect” value is -4.229%.

For `O=c1[nH]c(-c2ccncc2)ncc1-c1ccnc(NC2CC2)n1`, the “Percent Effect” value is reported as 114.3%.

Consider `O=C1Cc2cc(NC(=O)N3CCCN(Cc4cccs4)CC3)ccc2N1`, for which the “Percent Effect” value amounted to -14%.

Turning to `CNC(=O)c1ccc(N(C)C2CCC2)nn1`, the “Percent Effect” value is -0.7532%.

Consider `Cl.Fc1ccccc1Cn1c(C2CCNCC2)cc2cccnc21`, for which the “Percent Effect” value is given as 115.9%.

With `c1coc(-c2nc(CN3CCOC(Cn4cccn4)C3)cs2)c1` (centres undefined), the “Percent Effect” value turned out to be 16.31%.

In the case of `C[C@@H]1C(=O)NC[C@H]2CN(Cc3ccc4c(c3)OCO4)C[C@H]21.O=C(O)C(F)(F)F`, the “Percent Effect” value is recorded as 109.9%.

Regarding `OCCC1CN(c2nc(-c3cccnc3)nc3c2CCNCC3)CCO1` (centres undefined), the “Percent Effect” value is recorded as -11.64%.

Regarding `COc1ccccc1N1CCN(C(=O)CCn2nnnc2C)CC1(C)C`, the “Percent Effect” value came out at 3.802%.

For the compound `CC(C)CN(C)Cc1c[nH]nc1-c1ccc(F)cc1F`, the “Percent Effect” value is listed as -3.52%.

As to `O=C(CCCc1ccc(Cl)cc1)N1CCN(C(=O)c2ccc[nH]2)CC1`, the “Percent Effect” value is recorded as -0.04512%.

Take `N#CCC(=O)NCc1nnc2n1CCN(Cc1nccs1)C2`: the “Percent Effect” value is given as -14.07%.

Regarding `Cc1cnn(CC2CCCN2Cc2nnc(C(C)C)o2)c1` (centres undefined), the “Percent Effect” value is listed as 94.36%.

As to `CCC(CO)n1cnc2scc(C)c2c1=O` (centres undefined), the “Percent Effect” value was 100.6%.

Turning to `CC(C)(C)c1cc(NC(=O)CN2CCC(N3CCNC3=O)CC2)on1`, the “Percent Effect” value is recorded as 95.17%.

On to `Cc1ccc(CNC(=O)N2CCCC(NS(C)(=O)=O)C2)cc1` (centres undefined), for which the “Percent Effect” value is recorded as 112.9%.

As to `O=C1Nc2ccccc2NC12CCN(c1cccc(C(F)(F)F)n1)CC2`, the “Percent Effect” value was determined as -10.36%.

For the compound `Cc1ccccc1NS(=O)(=O)c1cc2c(c(C(=O)O)c1)OCCO2`, the “Percent Effect” value is on record as -5.791%.

For the compound `CCS(=O)(=O)NCCNCc1cc(F)ccc1Br`, the “Percent Effect” value worked out at 5.201%.

For `CC(C)c1ocnc1C(=O)NC1(c2cccc(F)c2)CCOCC1`, the “Percent Effect” value came to -15.1%.

In the case of `CCc1cnc(C)nc1NCCSc1nnc(C)n1CC`, the “Percent Effect” value worked out at -6.357%.

With `Cc1cnn(CCC(=O)Nc2cccnc2N2CCC(CO)CC2)c1`, the “Percent Effect” value is reported as -13.92%.

With `COCC(=O)N1Cc2nccn2CC(COc2cccnc2)C1` (centres undefined), the “Percent Effect” value stood at 115.8%.

With `N#Cc1ccnc(N2CCN(CC(O)c3ccc(F)cc3F)CC2)c1` (centres undefined), the “Percent Effect” value stood at -23.85%.
